Measurements from PubChem BioAssay AID1159580 (chemical genetic matrix, 2015).
The campaign covered roughly 5,500 compounds. About 2,000 (36%) were called active. Roughly 18% stayed inconclusive and do not appear here. Rule as the data show it: active = normalized growth mostly below about 0.91 (no sharp cut-off); inconclusive = no clear call, values can overlap the other calls; inactive = mostly above about 0.92. This is one part of the list.

Experiment: chemical genetic growth profiling, strain panel (AID 1159580);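 also: tested at 20 µM; growth read once vehicle control cultures reached saturation at 30 °C; 1 = growth at the plate median or of vehicle wells; lower values mean less growth of the strain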
Conditions: S. cerevisiae deletion strains, growth OD
[1] = locus YAL013W, strain DEP1, stronger effect = lower value
[2] = locus YAL040C, strain CLN3, stronger effect = lower value
[3] = locus YCL061C, strain MRC1 (second series), stronger effect = lower value
[4] = locus YER002W, strain NOP16, stronger effect = lower value
[5] = locus YMR263W, strain SAP30, stronger effect = lower value
[6] = locus YNL175C, strain NOP13, stronger effect = lower value
[7] = locus YNL197C, strain WHI3, stronger effect = lower value
[8] = locus YNL224C, strain SQS1, stronger effect = lower value
[9] = locus YOR083W, strain WHI5 (second series), stronger effect = lower value
[10] = locus YPL055C, strain LGE1, stronger effect = lower value

Measured: normalized growth

c1ccc2nc(C3=NCCN3)ccc2c1
inactive: [1] 0.99 | [2] 1.04 | [3] 0.986 | [4] 0.993 | locus YGR229C, strain SMI1, stronger effect = lower value 0.955 | [5] 0.982 | [6] 0.995 | [7] 0.996 | [8] 0.993 | [9] 1 | [10] 1.01 | locus YPL241C, strain CIN2, stronger effect = lower value 0.987

NC(=O)CN1CC(O)CC1=O (stereo not given)
inactive: [1] 1 | [2] 1 | [3] 1 | locus YDR363W, strain ESC2, stronger effect = lower value 0.995 | [4] 1.01 | locus YGR078C, strain PAC10, stronger effect = lower value 1.02 | locus YJR075W, strain HOC1, stronger effect = lower value 1.01 | [5] 1 | [6] 1.01 | [7] 1.01 | [8] 1 | [9] 1 | [10] 1.01
